Screening data (PubChem BioAssay)
Rab9 promoter act: qHTS Assay for Rab9 Promoter Activators; Huh7 Rab9 promoter-luciferase reporter, luminescence, 24 h; Potency, µM (highest dose often 9.22 µM), without a hit: at the top dose activation, negative = inhibition, usual class: activators; 320,000 compounds, 2.8% hits; AID 485297, 2010; further: % of control where 0% means no effect; nearly all actives have a fitted effect of over 60% in size
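Cell-based reporter: Huh7 stable for Rab9 promoter-driven luciferase, plated in reduced-serum medium with 10% FBS at 1500 cells/well, compound-treated 24 h at 37 °C, luminescence read after 10 min reagent.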
SMN2 splice enh: qHTS Assay for Enhancers of SMN2 Splice Variant Expression; HEK293 SMN2-luciferase splicing reporter, luminescence, 30-36 h; Potency, µM (doses to about 46.1 µM), for the others: top-dose activity change, positive = activation, most hits filed as activators; 210,000 compounds, 2.8% hits; AID 1458, 2008; further: % of control where 0% means no effect; nearly all actives have a fitted effect of over 55% in size
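qHTS luciferase splicing reporter: luminescence rises when SMN2 exon 7 is included in transfected HEK293 cells. Compound exposure lasted 30-36 h at 37C, with 4.5 mM final sodium butyrate as control, followed by a ONE-Glo read.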
NPC1 promoter act: qHTS Assay for NPC1 Promoter Activators; Huh7 NPC1 promoter luciferase reporter, 24 h; Potency, µM (series often up to 9.22 µM), without a hit: top-dose activation, actives largely listed as activators; 320,000 compounds, 2.4% hits; further: % of control where 0% means no effect; nearly all actives have a fitted effect of over 60% in size
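Stably transfected Huh7 (NPC1 promoter→luciferase), 1500 cells/well in Opti-MEM + 10% FBS, 2 h settle, then compound 24 h at 37 °C. Luminescence after 10 min with Amplite reagent.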
ELG1 genotox: qHTS screen for small molecules that induce genotoxicity in human embryonic kidney (HEK293T) cells expressing luciferase-tagged ELG1 | HEK293T ELG1-luciferase reporter, luminescence, 16 h | Potency, µM (highest dose often 46 µM), for inactives: at the top dose activity change, positive = activation, hits mostly activators | 330,000 compounds, 1.3% hits | AID 504466, 2011; further: % of control where 0% means no effect; nearly all actives have a fitted effect of over 60% in size
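Quantitative HTS format in 1536-well plates. HEK293T ELG1-luciferase reporter cells receive test compound and are incubated 16 hr at 37 °C, 5% CO2; ONE-Glo added, 30 min room temperature, then luminescence read.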
ELG1 DNA repair: qHTS screen for small molecules that inhibit ELG1-dependent DNA repair in human embryonic kidney (HEK293T) cells expressing luciferase-tagged ELG1 | HEK293T ELG1-luciferase reporter, luminescence, 16 h; DNA damage induced by 5-fluorouridine | Potency, µM (highest dose often 46.1 µM), for the others: top-dose activity change, negative = inhibition, usual class: inhibitors | 330,000 compounds, 2.3% hits | AID 504467, 2011; further: on the % scale 0 is the no-effect control and ±100 the full control effect; nearly all actives have a fitted effect of over 55% in size
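Luminescence from the luciferase reporter, measured 30 min after ONE-Glo reagent at room temperature, was the read-out. Beforehand, 2,000 cells per well were exposed for 16 hr at 37 °C to 5-fluorouridine together with compound or vehicle.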
FLuc counter: qHTS profiling assay for firefly luciferase inhibitor/activator using purifed enzyme and Km concentrations of substrates (counterscreen for miR-21 project); Potency, µM (doses to about 57.5 µM), for the others: top-dose activity change, negative = inhibition, hits mostly inhibitors; purified FLuc, Km substrates, luminescence inhibition; AID 588342, 2011; 360,000 compounds, 6.9% hits; Luciferin 4-monooxygenase (Photinus pyralis), P08659;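 further: plate controls were vehicle for no effect and reference inhibitor for full effect; nearly all actives have a fitted effect of over 55% in size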
Target sequence (P08659 whole entry, looked up): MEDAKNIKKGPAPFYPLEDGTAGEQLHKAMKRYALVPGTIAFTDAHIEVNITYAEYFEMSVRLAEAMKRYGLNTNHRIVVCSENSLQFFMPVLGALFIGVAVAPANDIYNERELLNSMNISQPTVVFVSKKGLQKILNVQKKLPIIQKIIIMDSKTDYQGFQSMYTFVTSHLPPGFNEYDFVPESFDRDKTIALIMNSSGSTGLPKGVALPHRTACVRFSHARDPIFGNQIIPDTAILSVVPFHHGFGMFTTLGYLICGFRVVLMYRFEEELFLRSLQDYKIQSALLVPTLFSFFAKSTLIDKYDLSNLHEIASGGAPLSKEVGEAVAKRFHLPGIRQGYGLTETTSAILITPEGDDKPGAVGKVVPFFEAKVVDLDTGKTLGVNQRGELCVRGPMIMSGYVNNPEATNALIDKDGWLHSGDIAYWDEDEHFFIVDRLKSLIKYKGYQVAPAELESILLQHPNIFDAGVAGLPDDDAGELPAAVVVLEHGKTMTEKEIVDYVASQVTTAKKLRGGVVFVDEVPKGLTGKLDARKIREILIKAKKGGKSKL
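Purified P. pyralis luciferase (10nM final) with 10uM D-luciferin and 10uM ATP (Km levels) in 50mM Tris acetate pH 7.5, 10mM Mg acetate, 0.01% Tween-20, 0.05% BSA; qHTS 6-point titration, ~60 µM downward; luminescence read.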
* hit, by the source's call; [ ] = another dose, or the depositor's remark. Sampled rows, rich in hits. Any-hit rate of the full collection: about 9.2%. The call rests on the fitted dose curve; in most records, active means well fitted curve in the direction sought with a large enough effect; inconclusive means small, poorly fitted or top-dose-only effect, or another doubt; inactive means no such curve, though single readings can be large; an effect the other way counts as inactive or inconclusive. Potency means the concentration at half of the fitted maximal effect.

Results for O=C(Nc1ccccc1OC(=O)c1ccc(Cl)cc1)c1ccc(Cl)cc1 ?
Rab9 promoter act: 3.2µM*; SMN2 splice enh: 31%; NPC1 promoter act: inconclusive; ELG1 genotox: 16%; ELG1 DNA repair: inconclusive; FLuc counter: -10%

How did O=C(Nc1nc2ccsc2c(=O)s1)c1ccco1 do in these assays?
Rab9 promoter act: inconclusive; NPC1 promoter act: inconclusive; ELG1 genotox: inconclusive; ELG1 DNA repair: inconclusive; FLuc counter: 15µM*

How did Cc1cc(NC(=O)CSc2ccc(-c3ccc4c(c3)OCO4)nn2)no1 do in these assays?
Rab9 promoter act: 24%; SMN2 splice enh: 14%; NPC1 promoter act: 21%; ELG1 genotox: inconclusive; ELG1 DNA repair: inconclusive; FLuc counter: 12µM*

What do the screens show for `Cc1cc(C(=O)O)ccc1[C@H](N)C(=O)O`?
SMN2 splice enh: 1%

What do the screens show for `C[C@]12c3[nH]c4ccc(Cl)cc4c3CCN1C(=O)[C@@H](CC(=O)NCCN1CCOCC1)C[C@@H]2C(=O)N1CCCCC1`?
ELG1 genotox: 5%; ELG1 DNA repair: inconclusive

How did COc1ccc(C/C(C)=N/NC(=S)Nc2ccc(C(C)C)cc2)cc1 do in these assays?
Rab9 promoter act: -3%; SMN2 splice enh: -21%; NPC1 promoter act: 0%; ELG1 genotox: -1%; ELG1 DNA repair: -4%; FLuc counter: inconclusive

What do the screens show for `COCc1c(C(=O)N(C)Cc2ccccc2N2CCCC2)oc2ccccc12`?
Rab9 promoter act: 0%; NPC1 promoter act: -8%; ELG1 genotox: -4%; ELG1 DNA repair: -25%; FLuc counter: -5%

Results for COc1cccc(C(=O)NC23CC4CC(CC(C4)C2)C3)c1 ?
Rab9 promoter act: 4%; NPC1 promoter act: 3%; ELG1 genotox: 10%; ELG1 DNA repair: 2%; FLuc counter: 17µM*

What do the screens show for `CCOc1ccccc1-c1nc(-c2ccc(C)nc2OC)no1`?
Rab9 promoter act: 3.2µM*; SMN2 splice enh: inconclusive; NPC1 promoter act: 4.5µM*; ELG1 genotox: inconclusive; ELG1 DNA repair: inconclusive; FLuc counter: 9.5µM*

Results for CC1CCN(C(c2cccs2)c2nnnn2Cc2ccccc2)CC1 (stereo not given) ?
Rab9 promoter act: 0%; SMN2 splice enh: -5%; NPC1 promoter act: 1%; ELG1 genotox: -4%; ELG1 DNA repair: -14%; FLuc counter: 3%

Results for CCc1cccc(C)c1NC(=O)C1CCCO1 (stereo not given) ?
Rab9 promoter act: -3%; SMN2 splice enh: -8%; NPC1 promoter act: 0%; ELG1 genotox: 4%; ELG1 DNA repair: 3%; FLuc counter: 1%

What do the screens show for `CN(C)S(=O)(=O)c1ccc2c(c1)/C(=C/c1cc3c([nH]1)CCCC3)C(=O)N2`?
Rab9 promoter act: inconclusive; SMN2 splice enh: 11µM*; NPC1 promoter act: inconclusive; ELG1 genotox: inconclusive; ELG1 DNA repair: 16%; FLuc counter: -20%

How did N#Cc1c[nH]n2c(NC3CCCCC3)c(-c3ccc(F)cc3)nc12 do in these assays?
FLuc counter: -3%

How did O=C1NN(c2ccccc2)C(=O)/C1=C\c1ccccc1 do in these assays?
Rab9 promoter act: -2%; NPC1 promoter act: -1%; ELG1 genotox: 8%; ELG1 DNA repair: -13%; FLuc counter: 17µM*

What do the screens show for `COc1cccc(C2CC(=O)Nc3cc4c(cc32)OCCO4)c1OC(C)C` (stereo not given)?
Rab9 promoter act: 0%; SMN2 splice enh: 8%; NPC1 promoter act: 2%; ELG1 genotox: -1%; ELG1 DNA repair: inconclusive; FLuc counter: 6%

Results for CCSC1=NC2(CCN(C(=O)NC3CCCCC3)CC2)N=C1c1ccc(C)c(C)c1 ?
FLuc counter: -16%

What do the screens show for `COc1ccc(NC(=O)NC2CCCc3ccccc32)cc1OC` (stereo not given)?
Rab9 promoter act: 0%; NPC1 promoter act: inconclusive; ELG1 genotox: 6.5µM*; ELG1 DNA repair: inconclusive; FLuc counter: inconclusive

What do the screens show for `COc1ccc(CCNC(=O)c2cc(-c3ccncc3)nc3c(Cl)cccc23)cc1OC`?
Rab9 promoter act: -7%; SMN2 splice enh: 26%; NPC1 promoter act: -3%; ELG1 genotox: -11%; ELG1 DNA repair: inconclusive; FLuc counter: -1%

What do the screens show for `O=C(CSc1nnc(-c2ccco2)n1Cc1ccccc1)OC1CCCCC1`?
Rab9 promoter act: 3.2µM*; SMN2 splice enh: inconclusive; NPC1 promoter act: inconclusive; ELG1 genotox: inconclusive; ELG1 DNA repair: inconclusive; FLuc counter: 9.5µM*

How did COc1ccc(/C=C2\COc3ccccc3C2=O)c(OC)c1 do in these assays?
Rab9 promoter act: 0%; NPC1 promoter act: -17%; ELG1 genotox: inconclusive; ELG1 DNA repair: inconclusive; FLuc counter: 4.8µM*

How did O=C(c1ccccc1)c1ccc2nc(N3CCN(C(=O)c4ccco4)CC3)c3nncn3c2c1 do in these assays?
Rab9 promoter act: 2%; SMN2 splice enh: -11%; NPC1 promoter act: -2%; ELG1 genotox: -13%; ELG1 DNA repair: 21µM*; FLuc counter: -12%

What do the screens show for `CC(=O)NNc1ncnc2c1cnn2-c1ccc(C)c(C)c1`?
Rab9 promoter act: 20%; SMN2 splice enh: 22%; NPC1 promoter act: 11%; ELG1 genotox: inconclusive; ELG1 DNA repair: inconclusive; FLuc counter: inconclusive

Results for CC(=O)NC12CC3CC(C1)CC(C(=O)Nc1nc4c(C)cccc4s1)(C3)C2 ?
Rab9 promoter act: 0%; NPC1 promoter act: 2%; ELG1 genotox: -7%; ELG1 DNA repair: -12%; FLuc counter: inconclusive

Results for COc1ccc(/C=N/Nc2nc(C)nc(N)n2)cc1 ?
Rab9 promoter act: 23%; NPC1 promoter act: 13%; ELG1 genotox: 12%; ELG1 DNA repair: inconclusive; FLuc counter: 17µM*

How did COc1ccccc1C=NNC(=O)c1ccccc1OCCOc1ccccc1 do in these assays?
ELG1 genotox: -6%; ELG1 DNA repair: inconclusive

What do the screens show for `C/C(=N\O)c1ccc2[nH]ccc2c1`?
Rab9 promoter act: inconclusive; SMN2 splice enh: 22%; NPC1 promoter act: -4%; ELG1 genotox: 15%; ELG1 DNA repair: inconclusive; FLuc counter: inconclusive

Results for N#Cc1cnc2nc(SCc3ccccc3)nn2c1 ?
Rab9 promoter act: inconclusive; NPC1 promoter act: 1.4µM*; ELG1 genotox: inconclusive; ELG1 DNA repair: inconclusive; FLuc counter: -17%

How did COc1cc(OC)cc(C(=O)Oc2c(CN3CCOCC3)cc(Cl)c3cccnc23)c1 do in these assays?
Rab9 promoter act: -40%; NPC1 promoter act: -37%; ELG1 genotox: -11%; ELG1 DNA repair: 16µM*; FLuc counter: -2%
